Vif-APOBEC3G blk – inhibitors of Vif-APOBEC3G interaction | Q9HC16 | HeLa A3G-eYFP + Vif (tagged APOBEC3G with the HIV-1 protein that degrades it), YFP fluorescence, overnight | Potency, µM (series often up to 46.1 µM), hits mostly inhibitors | hit rate 0.076% among 410,000 | AID 602310; also: nearly all actives have a fitted effect of over 60% in size
Target sequence (Q9HC16 whole entry, looked up): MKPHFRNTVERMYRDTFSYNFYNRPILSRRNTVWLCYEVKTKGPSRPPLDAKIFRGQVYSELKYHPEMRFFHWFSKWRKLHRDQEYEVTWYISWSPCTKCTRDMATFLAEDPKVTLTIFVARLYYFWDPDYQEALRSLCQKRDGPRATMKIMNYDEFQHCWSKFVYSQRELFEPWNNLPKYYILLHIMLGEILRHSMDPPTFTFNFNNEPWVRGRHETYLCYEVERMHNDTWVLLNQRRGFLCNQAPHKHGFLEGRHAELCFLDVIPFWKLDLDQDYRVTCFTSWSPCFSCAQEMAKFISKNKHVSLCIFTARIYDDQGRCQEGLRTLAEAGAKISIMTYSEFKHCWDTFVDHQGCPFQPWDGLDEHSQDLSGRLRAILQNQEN
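HeLa cells stably expressing Vif and C-terminally eYFP-tagged A3G, seeded overnight at 37 deg C, then exposed to compound by pintool overnight at 37 deg C. Rise in yellow fluorescence (Ex 488/Em 500-530, Acumen) marks blocked Vif-driven A3G degradation.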
Giardia kill – kills Giardia lamblia. Giardia lamblia trophozoite viability. hit rate 0.15% among 340,000. activity change, % at 7.66 µM, hits read low. AID 540267; in the data active = activity change below about -80%; inconclusive = between about -30% and that limit;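 also: parasites exposed to compound for two days anaerobically before the ATP read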
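Viability, read as ATP luminescence: trophozoites at 100 cells/well, compound added, 48 hrs anaerobic at 37 deg C, then 15-30 min room-temperature development before reading.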
IL1B secr inh – inflammasome signaling inhibition, IL-1 beta readout; AID 743279; activity change, % at 57.5 µM; hit rate 4.7% among 360,000; THP-1 LPS/ATP IL-1B secretion, AlphaLISA, 16 h; hits give low values; in the data active = activity change below about -50%; inconclusive = mostly about -30% to -49%
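Secreted IL-1B measured by AlphaLISA bead assay after 16 h compound exposure of THP-1 cells; compounds (final up to 57.5 uM) added 1 h before LPS (250 ng/mL) and ATP (1.25 mM) stimulation; lower signal means less secretion.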
Vif-A3F inh – blocks the Vif interaction with APOBEC3F. HeLa A3F-eYFP + Vif (tagged APOBEC3F with the HIV-1 protein that degrades it), YFP fluorescence increase. Potency, µM (series often up to 46.1 µM). hit rate 0.2% among 390,000. AID 602313; also: nearly all actives have a fitted effect of over 65% in size
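HeLa cells stably expressing A3F-eYFP plus Vif, plated and incubated overnight at 37 deg C, then exposed to compounds overnight at 37 deg C. Blocked degradation read as raised yellow fluorescence (Ex 488/Em 500-530).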
SW480 rereplic – inducers of DNA re-replication in SW480 colon cancer cells | SW480 DNA re-replication, Hoechst DNA content imaging, 48 h | Potency, µM (highest dose often 46.1 µM), hits mostly activators | hit rate 1.8% among 340,000; also: nearly all actives have a fitted effect of over 55% in size
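Readout is total intensity of Hoechst-stained nuclei, excited at 405 nm and collected at 500-530 nm. Compound treatment lasted 48 hr at 37 C in 5% CO2 before staining.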
MCF10A rerep – inducers of DNA re-replication in MCF 10A breast cells. MCF 10A DNA re-replication, Hoechst nuclear intensity, 48 h. Potency, µM (series often up to 46.1 µM), hits mostly activators. hit rate 2.9% among 350,000; also: nearly all actives have a fitted effect of over 50% in size
A number is an active result; n = inactive; u = inconclusive; x = not tested or not shown; ! = not confirmed by another sample; [ ] = dose if it differs, or a comment. In the library only some 6.9% were active in any assay of this set; here they are far more common. Unless noted, calls follow the shape of the dose curve; as a rule, active = well fitted curve in the direction sought with a large enough effect; inconclusive = small, poorly fitted or top-dose-only effect, or another doubt; inactive = no such curve, though single readings can be large; an effect the other way counts as inactive or inconclusive.

SMILES | Vif-APOBEC3G blk | Giardia kill | IL1B secr inh | Vif-A3F inh | SW480 rereplic | MCF10A rerep
CCOC(=O)c1ccccc1NC(=O)CSc1nc2ncccc2o1 | n | x | x | n | x | x
COc1ccc(CCNC(=O)C2CC(c3ccc(C(F)(F)F)cc3)=NO2)cc1 (configuration not stated) | n | n | n | n | n | n
COc1cc(/C=C/C(=O)Nc2cc(C(F)(F)F)ccc2Cl)cc(OC)c1OC | n | n | -57 | n | u | n[9.22 µM]
COc1ccc(C(N)c2nccc3cc(OC)c(OC)cc23)cc1OC (configuration not stated) | n | n | -83 | n | n | n
S=c1[nH]nc(C2CCCCC2)n1/N=C/c1cccc(Cl)c1Cl | n | n | -61 | u | n | u
Cc1cccc(OCCSc2nc3ncnc(N)c3[nH]2)c1 | n | n | n | n | n | n
CCOC(=O)c1ccc(Cl)c(NC(=O)c2ccc(-c3ccccc3)cc2)c1 | n | n | n | n | n | 3.66µM
c1ccc(-c2cc3c(N4CCN(c5ncccn5)CC4)ncnc3s2)cc1 | n | n | n | n | n | u
Clc1ccc(COn2c(-c3ccc(Cl)cc3)nc3ccccc32)cc1 | n | n | n | n | u | 16.4µM
CCC[C@@H](CN1CCC[C@H]1CN1C(N)=NC[C@H]1CC(C)C)N1C[C@@H]([C@H](C)CC)N(CCCC2CCCC2)C1=N | n | n | -58 | n | n | n
COc1cccc2cc(C(=O)NCCc3c(C)[nH]c4ccc(Br)cc34)c(=O)oc12 | n | x | x | n | x | x
O=C(CN1C(=O)C2(SCC(=O)N2c2ccc(Cl)cc2)c2ccccc21)NCCc1ccccc1 (configuration not stated) | n | x | x | n | x | x
Cc1cccc(N2CCN(c3nc4ccc(C)cc4n4cnnc34)CC2C)c1 (configuration not stated) | n | x | x | n | x | x
CCCOc1cccc(C2C(C(=O)c3ccc(C)o3)=C(O)C(=O)N2c2nc(C)c(C(C)=O)s2)c1 (configuration not stated) | n | n | n | n | u | 23µM
CCN(CC)C(=O)c1cccnc1 | x | x | x | x | n | n
O=C(O)CCn1cc(/C=C/C(=O)c2ccc(Cl)cc2)c(-c2ccc(Br)cc2)n1 | n | n | -93 | n | u | u
Cn1c(SCc2ccccc2)nccc1=O | n | n | n | n | n | n
c1ccc(CN2CCN(C3=Nc4cccc5cccc3c45)CC2)cc1 | n | n | -90 | n | n | u
COC(=O)CCC(C)C1CCC2C3CCC4CC(O)CCC4(C)C3=CC(=O)C12C (configuration not stated) | n | n | -53 | n | n | n
O=C(c1cccs1)N1CCN(Cc2cn[nH]c2-c2ccc(F)cc2F)CC1 | n | n | -51 | n | n | n
COc1ccc(Br)cc1CNC(=O)c1cnc2sc(N3CCC(C)CC3)nn2c1=O | n | x | x | n | x | x
COC(=O)c1ccc(CSc2nnc(Nc3ccccc3OC)s2)o1 | u | n | n | n | n | 9.2µM
COc1cc2c(cc1OC)C(c1ccc(-c3ccc(Cl)cc3Cl)o1)=NCC2 | n | n | u | n | u | u
Cc1cccc(N2CCN(C(=O)c3cccc(S(=O)(=O)N4CCCCC4)c3)CC2)c1C | n | n | n | n | u | 15µM
O=C(Oc1ccccc1/C=C\C(=O)c1cc2ccccc2o1)c1ccccc1 | n | n | n | n | u | u
SMILES | Vif-APOBEC3G blk | Giardia kill | IL1B secr inh | Vif-A3F inh | SW480 rereplic | MCF10A rerep
CC1=NOC(=O)/C1=C\c1ccc(-c2cc(Cl)ccc2Cl)o1 | n | n | -55.5 | n | u | u
COC(=O)c1ccc(Nc2cc(C)nc3ccccc23)cc1 | u | n | -97 | u | u | u
CC1Cc2ccccc2N1S(=O)(=O)c1cccc(C(=O)N2CCN(c3ncccn3)CC2)c1 (configuration not stated) | n | n | -66 | n | u | u
COc1cc(/C=N/Nc2ccc(C(F)(F)F)cn2)cc(OC)c1O | n | n | n | n | 11.6µM | n
CCc1ccc(S(=O)(=O)c2nnn(-c3ccc(F)cc3)c2N)cc1 | n | x | x | n | x | x
Cc1cccc2sc(N(Cc3cccnc3)C(=O)C3CCCCC3)nc12 | n | x | x | n | x | x
CC1(c2ccccc2)O[C@@H]2C[C@H]3[C@@H]4CCC5=CC(=O)C=C[C@]5(C)[C@@]4(F)[C@@H](O)C[C@]3(C)[C@]2(C(=O)CO)O1 (some centres not stated) | n | n | -67 | n | u | n
COc1ccc(-c2oc3ccc(-c4ccc(OC)nc4)cc3c2-c2ccc(OC)cc2)cc1 | n | n | n | n | u | 6.5µM
Cc1cc(C(=O)Nc2ccc(Cl)cc2)c(C)n1-c1ccccc1 | n | u | -91 | n | u | u
Cc1cc(C(=O)CCl)c(C)n1CCc1ccccc1 | u | n | -100 | n | u | n
O=[N+]([O-])c1cc(C(F)(F)F)ccc1NCCOc1ccccc1 | n | n | -78 | n | n | n
C#CC(C)(C)NS(=O)(=O)c1cc(-c2nnc(Nc3ccc(C)cc3)c3ccccc23)ccc1C | n | x | x | n | x | x
Cc1ccc(-c2nn3c(C)nnc3s2)cc1NC(=O)c1ccc(-c2ccc(Cl)cc2Cl)o1 | u | n | n | n | n | 7.3µM
CCOC(=O)c1ccc(N2C(=O)c3[nH]nc(-c4ccccc4)c3C2c2cccs2)cc1 (configuration not stated) | n | x | x | n | x | x
O=C(Nc1ccc(F)c(Cl)c1)c1cc(S(=O)(=O)N2CCCc3ccccc32)ccc1F | n | x | x | n | x | x
Cc1c([N+](=O)[O-])cnc2ccccc12 | n | x | x | x | x | x
O=C(O)c1cccc(Nc2c3ccccc3nc3ccccc23)c1 | n | n | n | n | n | n
Cc1cc(C(=S)N2CCOCC2)c(C)n1-c1ccc(F)cc1 | n | n | n | n | n | n
CCCCNC(=O)Cn1c(SCc2cccc(C)c2)nc2ccncc21 | n | u | x | x | x | x
Cc1cnc([N+](=O)[O-])n1CCOC(=O)c1cccc(F)c1 | n | -81 | n | n | n | n
CCCn1cc(NC(=O)C2CC(c3cccc(Br)c3)=NO2)cn1 (configuration not stated) | n | n | n | n | 16µM | 23µM
COC(=O)c1ccc(-c2ccc(C3C4C=CCC(C)C4C(=O)N3Cc3ccccc3)c(F)c2)cc1 (configuration not stated) | n | n | x | x | x | x
CNC(=O)c1ccc2nc(-c3cccc(C)c3)c(-c3cccc(C)c3)nc2c1 | n | n | x | x | x | x
COC(=O)[C@@]12C[C@@H](CC(=O)N3CCCC3)C(=O)N(Cc3cccc4ccccc34)C1=CCC(C)(C)C2 | x | x | n | x | x | x
Cc1cccc(Cn2c(=O)n(CC3CCC(C(=O)N4CCOCC4)CC3)c(=O)c3sccc32)c1 (configuration not stated) | n | x | x | n | x | x
O=C(CSc1nc2ncc(Cl)cc2[nH]1)Nc1ccccc1-c1ccccc1 | n | n | n | n | u | u
Cc1cc(C)nc(/N=C(\N)Nc2ccc(OCc3ccccc3)cc2)n1 | n | n | -93 | n | u | u
CC1=C(C#N)C(c2cn(-c3ccccc3)nc2-c2cccs2)C(C#N)=C(C)N1 | n | n | -90.4 | n | n | n
